Source: PubChem BioAssay (Tox21)
Values joined by “and” are separate entries in the source; they are usually repeats but may differ in a detail not shown here. Identical values can stand only once. Records with an inconclusive call do not appear. Entries that show only a call come without a potency. Unmarked numbers belong to inactive results. Active and inactive are the calls of the source. The call rests on the fitted dose curve; in most records, active means well fitted curve in the direction sought with a large enough effect in the repeat runs; inconclusive means weak or mixed curves; inactive means no such curve, though single readings can be large; an effect the other way counts as inactive or inconclusive.

How the values were obtained:
[1] = qHTS assay to identify small molecule antagonists of the retinoid acid receptor (RAR) signaling pathway - cell viability counter screen (AID 1159551); further: nearly all actives have a fitted effect of over 35% in size
Outline: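 Cytotoxicity counter screen: ATP content quantified by CellTiter-Glo luminescence in C3RL4 cells treated 6 hr at 37 C with compound and retinol (1 uM final). Cells plated at 1,000/well and cultured overnight before dosing.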

[2] = qHTS assay to identify small molecule antagonists of the retinoic acid receptor (RAR) signaling pathway (AID 1159552; further: nearly all actives have a fitted effect of over 50% in size)
Outline: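 Readout: luciferase luminescence, 30 min post-reagent at RT. Setup: C3RL4 RARE reporter cells, compounds plus retinol 1 uM final, 6 hr incubation at 37 C and 5% CO2.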

[3] = qHTS assay to identify small molecule antagonists of the estrogen related receptor (ERR) signaling pathway from Tox21 library - cell viability counter screen (AID 1224834); further: nearly all actives have a fitted effect of over 30% in size
Outline: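 CellTiter-Fluor fluorescence, read after 30 min at 37 C, measures viability of ERR cells. Cells plated at 2,000/well and incubated 6 h before pin-tool compound addition, then exposed 17.5 hours at 37 C.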
Potency means the concentration at half of the fitted maximal effect.

Structure (SMILES) | Potency [1] | Potency [2] | Potency [3] | activity change, negative = cytotoxicity [1] | activity, negative = inhibition [2] | viability change, negative = cytotoxic [3]
CC1=CCC(=O)O1 | inactive | inactive | inactive | – | – | –
O=S(O)O | – | – | – | -0.573% [at 19 µM] | 5.26% [at 19 µM] | 0.472% [at 19 µM]
O=C(O)c1cccc(Cl)n1 | inactive | inactive | inactive | – | – | –
CCN=c1cc2oc3cc(NCC)c(C)cc3c(-c3ccccc3C(=O)OCC)c-2cc1C | 60.9 µM (active) and 48.6 µM (active) | 24.2 µM (active) and 24.3 µM (active) | 272 nM (active) and 243 nM (active) | – | – | –
O=S(=O)(O)c1cc(S(=O)(=O)O)c2ccc3c(S(=O)(=O)O)cc(S(=O)(=O)O)c4ccc1c2c43 | – | – | – | 4.17% [at 19 µM] | 14.4% [at 19 µM] | 4.03% [at 19 µM]
CCCCCCCC(=O)OCC | inactive | inactive | inactive | – | – | –
CCC(C)C(=O)OC (stereo not drawn) | inactive | inactive | inactive | – | – | –
CCCOc1sc(C(=O)N2CCC(c3cc(CN)ccc3F)CC2)c(C)c1Br | 62.8 µM (active) | 39.7 µM (active) | 49.9 µM (active) | – | – | –
C=CC(C)(CCC=C(C)C)OC(=O)/C=C/c1ccccc1 (stereo not drawn) | inactive | inactive | inactive | – | – | –
CCCCOC(=O)C(C)CC (stereo not drawn) | inactive | inactive | inactive | – | – | –
CO[Si](CCC1CCC2OC2C1)(OC)OC (stereo not drawn) | inactive | inactive | inactive | – | – | –
Cc1cc(=O)[nH]c(=O)[nH]1 | inactive | inactive | inactive | – | – | –
CCN=C1C=CC(=C(c2ccc(N(CC)CC)cc2)c2ccc(N(CC)CC)cc2)c2ccccc21 | 24.2 µM (active) | 4.83 µM (active) | 8.58 µM (active) | – | – | –
CC1(C)COCN1 | inactive | inactive | inactive | – | – | –
CC(C)(C)c1cc(CCC(=O)NCCCCCCNC(=O)CCc2cc(C(C)(C)C)c(O)c(C(C)(C)C)c2)cc(C(C)(C)C)c1O | inactive | inactive | inactive | – | – | –
CC(C)c1ccccc1N | inactive | inactive | inactive | – | – | –
Cc1cnccn1 | inactive | inactive | inactive | – | – | –
CC[N+](CC)(CC)Cc1ccccc1 | inactive | inactive | inactive | – | – | –
COc1nccnc1CC(C)C | inactive | inactive | inactive | – | – | –
CN(C)CCCN1c2ccccc2Sc2ccc(C(F)(F)F)cc21 | inactive | 29.8 µM (active) | 29.8 µM (active) | – | – | –
CC(C)CCOCCC(C)C | inactive | inactive | inactive | – | – | –
